Each sequence was assayed against STARD3NL (assay: pooled miR-30 sensor sort-seq; sequence = guide strand). Conditions: shRNA.
Also: reference of the scale not given here.

Point of comparison: TTGATTAGGAATACAGCACAAG, sensor-assay potency score (higher = more potent) -0.839. Against it:
- TTTCTTCTTCTGCTTCTTGAGG — higher, -0.759
- TTGAAATCCAGGAACCACGTCT — higher, 0.74
- TTTGCTAGTAAAAAGGCACTGG — higher, 0.563
- TTTAAATCGAAAAACTGCCAGA — higher, -0.348
- TGAAGCATCCTGAACTATCAGG — higher, -0.809
- TATTACAATAAATAAATCTTTA — lower, -1.13
- TTTAACTCTATTATCCACAGTA — higher, 0.804
- TTAGCTGTTCAATAAAGCCAGC — lower, -0.902
- TAAATAAATCTTTATTAGCTGT — higher, -0.476
- TACTTCAATATATTAAGTCTTT — lower, -0.927
- TTCAACTTTACTGTCGACAGGG — higher, 0.68

The sequences below were run against STARD3 in the same assay as above. Conditions: shRNA.

Point of comparison: TTCATTATTCTTCTCAAACTTC, sensor-assay potency score (higher = more potent) -0.376. Against it:
- TTATTCTTCTCAAACTTCCAGT — higher, -0.167
- TGTGTTGGTATTCAGTTCGATG — lower, -1.58
- TGTCTTGTTCCACAGCACCATC — lower, -1.77
- TAGGACTTTGAAGTCAAGGAAC — lower, -1.37
- TTTTCTTCCCAGCAACTTCTTC — lower, -1.04
- TTCCACTCGCTGCAGGATCTGG — lower, -1.17
- TTCCACAGCACCATCCTCTCGG — higher, 0.506

From the OligoGym collection
